Test results reported in PubChem BioAssay (EPA / NIEHS).
Where “and” joins values, the source holds several entries; their conditions need not be identical. Identical values can stand only once. Inconclusive results are not listed. A structure can be active in one record and inactive in another. Calls of active or inactive are those of the source. The calls were made as follows: active = hit-call score of the fitted dose curve at least 0.9, where 1 is the maximum; inconclusive = response in the unintended direction; inactive = score below 0.9.

molecular target: Cellular tumor antigen p53 (Homo sapiens) (UniProt P04637); test: TOX21_p53_BLA_p2_ratio: Tox21 HCT-116 p53 Agonism Beta-lactamase Assay, Ratio, Phase 2 (AID 2283592)
Source text: TOX21_p53_BLA_p2 is a cell-based, single-readout assay that uses HCT116, a human intestinal cell line, […] in a 1536-well plate.TOX21_p53_BLA_p2_ratio is an assay readout measuring reporter gene via receptor activity and designed using inducible reporter (beta lactamase induction) detected with GAL4 b-lactamase reporter gene. The signal is derived from the ratio of cleaved (ch2) to uncleaved (ch1) reporter gene substrate used as the measure of target activity.Data from the assay component TOX21_p53_BLA_p2_ratio was analyzed into 1 assay endpoint. This assay endpoint, TOX21_p53_BLA_p2_ratio, was analyzed in the positive analysis fitting direction relative to DMSO as the negative control and baseline of activity. Using a type of inducible reporter, gain-of-signal activity can be used to understand changes in the reporter gene as they relate to the gene TP53. Furthermore, this assay endpoint can be referred to as a primary readout, because this assay has produced multiple assay endpoints and this ratio serves a reporter gene function to understand target activity. To generalize the intended target to other relatable targets, this assay endpoint is annotated to the DNA binding intended target family, where the subfamily is tumor suppressor.
Thawing Method: Place 14 mL of pre-warmed thaw medium into a 15 mL of conical tub. Remove the vial of cells to be thawed from liquid nitrogen and thaw rapidly by placing at 37C in a water bath with gentle agitation for 1-2 minutes. Decontaminate the vial by wiping with 70% ethanol before opening in a biological safety cabinet. Transfer the vial contents drop-wise into 14 mL of thaw medium in a sterile 15-mL conical tub. Centrifuge cells at 900 rpm for 4 minutes and resuspend in thaw medium. Transfer contents to the T75 tissue culture flask containing Thaw Medium and place flask in a humidified 37C/5% CO2 incubator. Switch to growth medium at first passage.Propagation Method: Aspirate medium, rinse once in DPBS, add 0.25% Trypsin/EDTA and swirl to coat the cell evenly. Add an equal volume of Growth Medium to inactivate Trypsin after 2-3 minutes incubation at 37C. Centrifuge cells at 900 rpm for 4 minutes and resuspend in growth medium. Cell should be passage or fed at least twice a week.Assay Protocol: Harvest cells from culture in growth medium and resuspend in assay medium. 2.2 Dispense 4000 cells/5 uL/well into 1536-well black/clear bottom plates using a Multidrop dispenser. After the cells were incubated at 37C for 5 hours, 23 nL of compounds dissolved in DMSO were transferred to the assay plate by a PinTool resulting in a 217-fold dilution. Incubate the plates for 16 hours at 37C, 5% CO2. Add 1 uL of 6X LiveBLAzer FRET B/G (CCF4-AM) Substrate Mixture to each well using a BioRAPTR dispenser and incubate the plates at room temperature for 2 hours. Measure fluorescence intensity at 460 and 530 nm emission and 405 nm excitation by an Envision detector. Data is expressed as the ratio of 460nm/530nm emissions. Add 4 uL of Cell-titer Glo to each well using BioRAPTR and incubate the plates at room temperature for 2 hours. Measure fluorescence intensity by a VewLux plate reader.

Sequence of Cellular tumor antigen p53 (Homo sapiens) (P04637 whole entry, looked up, the tested form may be a part): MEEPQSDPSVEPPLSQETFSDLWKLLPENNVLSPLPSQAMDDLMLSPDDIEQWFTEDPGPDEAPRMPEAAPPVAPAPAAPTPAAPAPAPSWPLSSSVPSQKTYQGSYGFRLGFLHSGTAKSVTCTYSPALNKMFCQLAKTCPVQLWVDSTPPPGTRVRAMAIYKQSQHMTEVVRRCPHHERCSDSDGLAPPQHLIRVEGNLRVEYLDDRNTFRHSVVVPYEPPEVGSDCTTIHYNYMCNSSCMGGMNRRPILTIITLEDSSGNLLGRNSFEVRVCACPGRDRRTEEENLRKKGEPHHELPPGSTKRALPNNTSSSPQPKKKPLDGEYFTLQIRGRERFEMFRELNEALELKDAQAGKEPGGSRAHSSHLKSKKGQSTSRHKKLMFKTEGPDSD

**Q.** How did the outcome turn out when `COc1c(C(C)(C)C)cc([N+](=O)[O-])c(C)c1[N+](=O)[O-]` was run?
**A.** inactive

**Q.** With `Nc1cc(Cl)cc(Cl)c1` as the compound, how does the outcome read?
**A.** inactive

**Q.** Which outcome does the source give for `O=P1(N(CCCl)CCCl)NC(OO)CCO1` (stereo unspecified) here?
**A.** inactive

**Q.** With `Cn1cc[n+](C)c1` (tested in a mixture with another compound) as the compound, how does the outcome read?
**A.** inactive

**Q.** How did the outcome turn out when `O=c1c2ccccc2c(=O)c2c1cc(Cl)c1[nH]c3c([nH]c12)c(Cl)cc1c(=O)c2ccccc2c(=O)c13` was run?
**A.** inactive

**Q.** For `C=CC(=O)OCC(C)C`, which outcome is on record?
**A.** inactive

**Q.** Which outcome does the source give for `CC[C@H]1C[C@H]2[C@@H]3CCC4=CC(=O)CC[C@@H]4[C@H]3CC[C@]2(C)[C@H]1O` here?
**A.** inactive

**Q.** What does the source list for `c1ccc(Nc2ccc3ccccc3c2)cc1`?
**A.** outcome: inactive; AC50: 74.9 µM (active)

**Q.** For `C=CCc1ccc(OC(=O)Cc2ccccc2)c(OC)c1`, which outcome is on record?
**A.** inactive

**Q.** For `CN1[C@@H]2CC[C@H]1CC(OC(=O)c1cc(Cl)cc(Cl)c1)C2` (stereo partly specified), which outcome is on record?
**A.** inactive

**Q.** `COC1=CC(=O)O[C@@H](CCc2ccccc2)C1` was tested. Which outcome did it give?
**A.** inactive

**Q.** Which AC50 does the source give for `O=C1C(Cl)=C(Cl)C(=O)C(Cl)=C1Cl` here?
**A.** 13.7 µM (active)

**Q.** What about the outcome of the same compound?
**A.** inactive

**Q.** Which outcome does the source give for `C=CCO` here?
**A.** inactive

**Q.** For `CCOC(=O)c1ncn2c1CN(C)C(=O)c1c(I)cccc1-2`, which outcome is on record?
**A.** inactive

**Q.** With `C[N+](C)(C)C` as the compound, how does the outcome read?
**A.** inactive

**Q.** Which outcome does the source give for `CC(C)[C@@]1(NC(=O)[C@@H]2C[C@@H]3c4cccc5[nH]cc(c45)C[C@H]3N(C)C2)O[C@@]2(O)[C@@H]3CCCN3C(=O)[C@H](Cc3ccccc3)N2C1=O` here?
**A.** inactive

**Q.** For `C[C@]12C/C(=C/O)C(=O)C[C@@H]1CC[C@@H]1[C@@H]2CC[C@@]2(C)[C@H]1CC[C@]2(C)O`, which outcome is on record?
**A.** inactive

**Q.** And the AC50?
**A.** 42.5 µM (active)

**Q.** Which outcome does the source give for `[O-][Br+2]([O-])O` here?
**A.** inactive

**Q.** `CCC(Cl)[N+](=O)[O-]` (stereo unspecified) was tested. Which outcome did it give?
**A.** inactive

**Q.** Which outcome does the source give for `CCC[N+](=O)[O-]` here?
**A.** inactive

**Q.** For `COc1ccc(CO)cc1`, which outcome is on record?
**A.** inactive

**Q.** How did the outcome turn out when `CC(C)OC(=O)Cc1ccccc1` was run?
**A.** inactive

**Q.** Which outcome does the source give for `CC(C)CCCCCCCOP(=O)(Oc1ccccc1)Oc1ccccc1` here?
**A.** inactive

**Q.** For `CCCN1CCC[C@H](c2cccc(O)c2)C1`, which outcome is on record?
**A.** inactive

**Q.** For `O=C(O)COc1ccccc1`, which outcome is on record?
**A.** inactive

**Q.** For `CN1C(=O)[C@@H](NC(=O)c2cc3ccccc3[nH]2)N=C(c2ccccc2)c2ccccc21`, which outcome is on record?
**A.** inactive

**Q.** How did the outcome turn out when `C=C(C)CCl` was run?
**A.** inactive

**Q.** How did the AC50 turn out when `Oc1ccc(C2(c3ccc(O)cc3)CCCCC2)cc1` was run?
**A.** 83.2 µM (active)

**Q.** With `CCOP(=O)(OCC)SCCSCC` (tested in a mixture with another compound) as the compound, how does the outcome read?
**A.** inactive

**Q.** `CN=CNc1ccc(C)cc1C` was tested. Which outcome did it give?
**A.** inactive

**Q.** How did the outcome turn out when `C=CC[C@]1(O)CC[C@H]2[C@@H]3CCC4=CC(=O)CCC4=C3C=C[C@@]21C` was run?
**A.** inactive

**Q.** With `Nc1ccc([As](=O)(O)O)cc1` as the compound, how does the outcome read?
**A.** inactive

**Q.** And the AC50?
**A.** 35.1 µM (active)

**Q.** For `COC(C)(C)C`, which outcome is on record?
**A.** inactive

**Q.** For `Cc1coc2c1CCC(C)C2` (stereo unspecified), which outcome is on record?
**A.** inactive

**Q.** For `CCCCCCCCCCCC#N`, which outcome is on record?
**A.** inactive

**Q.** What does the source list for `C=CCOC(Cn1ccnc1)c1ccc(Cl)cc1Cl` (stereo unspecified)?
**A.** outcome: inactive; AC50: 76.1 µM (active) and 72.5 µM (active)
